Among the data in PubChem BioAssay (EPA / NIEHS) are outcome and AC50 values, retold here.

Activity calls are given as the source filed them. Rule for the calls: active = hit-call score of the fitted dose curve at least 0.9, where 1 is the maximum; inactive = score below 0.9.

The target of this assay is CCAAT/enhancer-binding protein beta (Homo sapiens) (UniProt P17676). Put plainly: ATG_C_EBP_CIS: Attagene CIS-FACTORIAL HepG2 Assay for human CCAAT/Enhancer Binding Protein (C/EBP) beta (AID 2282927). The conditions noted are these: HepG2 Attagene cis-factorial transcription factor reporter; actives raise or lower the signal. Here is the method: ATG_CIS is a cell-based, multiplexed-readout assay that uses HepG2, a human liver cell line, with measurements taken at 24 hours after chemical dosing in a 24-well plate.ATG_C_EBP_CIS is one of 52 assay component(s) measured or calculated from the ATG_CIS assay. It is designed to make measurements of mRNA induction, a form of inducible reporter, as detected with fluorescence intensity signals by Reverse transcription polymerase chain reaction (RT-PCR) and Capillary electrophoresis technology.Data from the assay component ATG_C_EBP_CIS was analyzed into 1 assay endpoint. This assay endpoint, ATG_C_EBP_CIS, was analyzed with bidirectional fitting relative to DMSO as the negative control and baseline of activity. Using a type of inducible reporter, measures of mRNA for gain or loss-of-signal activity can be used to understand the reporter gene at the transcription factor-level as they relate to the gene CEBPB. Furthermore, this assay endpoint can be referred to as a primary readout, because this assay has produced multiple assay endpoints where this one serves a reporter gene function. To generalize the intended target to other relatable targets, this assay endpoint is annotated to the dna binding intended target family, where the subfamily is basic leucine zipper.
CCAAT/enhancer-binding protein beta (Homo sapiens), sequence (P17676 whole entry, looked up): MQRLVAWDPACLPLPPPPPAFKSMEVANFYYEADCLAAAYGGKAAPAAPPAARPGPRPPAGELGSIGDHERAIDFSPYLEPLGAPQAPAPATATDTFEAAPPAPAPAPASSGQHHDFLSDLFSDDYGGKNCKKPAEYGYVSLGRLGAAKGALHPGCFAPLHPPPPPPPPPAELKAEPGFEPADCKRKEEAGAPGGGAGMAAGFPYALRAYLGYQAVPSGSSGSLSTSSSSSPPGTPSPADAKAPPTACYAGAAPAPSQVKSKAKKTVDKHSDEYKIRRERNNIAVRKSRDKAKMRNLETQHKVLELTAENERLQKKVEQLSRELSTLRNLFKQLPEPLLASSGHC
Human liver HepG2 cells are transiently transfected with multiple reporter transcription units (MRTUs) in 6-well plates using FuGene 6 reagent (Roche; 3 ml FuGene/1 mg DNA). The MRTU constructs are regulated by a cis-regulating element (promoter). […] A major difference between the CIS and TRANS system is that in CIS activities of endogenous TFs are measured, whereas the TRANS assay evaluates changes in activities of exogenous, chimeric NR-Gal4 proteins. […] At the end of 24 hour incubation, total RNA was isolated using TriZol reagent (Invitrogen). The isolated RNA is then reverse-transcribed using oligo(dT) primer and Mo-MLV reverse transcriptase (Invitrogen) with DNAse I (Ambion) treatment for 30 min. The one-tenth of the produced cDNA was amplified by PCR using Taq DNA polymerase (Invitrogen) and two reporter sequence-specific primers. The PCR products were fluorescently labeled by primer extension with 6-arboxyfluorescein (6-FAM) 5'-labeled reporter sequence-specific primer (2 min at 95 C, 20 s at 68 C and 10 min at 72 C) and these products were digested with 5U of HpaI (New England Biolabs) for 2h at 37 C. The fragments were purified using Qiaquick PCR columns (Qiagen), analyzed on an ABI 3130xL genetic analyzer (Applied Biosystems) with peak positions identified by using a set of X-rhodamine (ROX)-labeled MapMarker1000 molecular weight standards (BioVentures). The raw capillary electrophoresis data was processed using Attagraph software (Attagene).
Turning to `CCCCOCCOCCSC#N`, the result was inactive.

Take `Fc1c(F)c(F)c(Br)c(F)c1F`: the outcome was inactive.

Consider `BrC1CCC(Br)C(Br)CCC(Br)C(Br)CCC1Br` (stereo not given), for which the result was inactive.

`CCCC1CCC(=O)O1` (stereo not given): the result was inactive.

Consider `CCCC(C)C=O` (stereo not given), for which the result was inactive.

Consider `CC(=O)C(=O)O`, for which the outcome was inactive.

Turning to `CC(=O)OCc1ccc2c(c1)OCO2`, the outcome was inactive.

`O=C(Oc1ccccc1)c1ccc(O)cc1`: the result was inactive.

For the molecule `Nc1cc([N+](=O)[O-])ccc1Cl`, the result was inactive.

Regarding `O=[N+]([O-])c1ccc(C=Cc2ccc([N+](=O)[O-])cc2S(=O)(=O)O)c(S(=O)(=O)O)c1`, the result was inactive.

Regarding `CCCCNC(=O)NS(=O)(=O)c1ccc(C)cc1`, the outcome was inactive.

Consider `O=C=NC1CCC(CC2CCC(N=C=O)CC2)CC1` (stereo not given), for which the AC50 is 65.1 µM (active).

As for `CCCCC(CC)COC(=O)/C=C\C(=O)OCC(CC)CCCC` (stereo not given), the AC50 was 56.9 µM (active).

Turning to `CC(=O)O[C@H](CC(=O)[O-])C[N+](C)(C)C`, the outcome was inactive.

Take `Cc1cccc(C)c1[N+](=O)[O-]`: the outcome was inactive.

Take `C=CC(=O)OCCn1c(=O)n(CCOC(=O)C=C)c(=O)n(CCOC(=O)C=C)c1=O`: the outcome was inactive.

For the molecule `C/C=C(\C)C(=O)OCc1ccccc1`, the outcome was inactive.

Take `Nc1cc([N+](=O)[O-])ccc1O`: the result was inactive.

On to `C=CC(C)(C)O`, for which the result was inactive.

In the case of `O=C1OC2(c3cc(Br)c(O)c(Br)c3Oc3c2cc(Br)c(O)c3Br)c2c(Cl)c(Cl)c(Cl)c(Cl)c21`, the result was inactive.

In the case of `Cc1ccccc1C=O`, the outcome was inactive.

Regarding `Cc1cccc(C)c1C`, the outcome was inactive.

Consider `CCCCCC(CO)CCC` (stereo not given), for which the outcome was inactive.

For the molecule `COC(C(=O)O)c1ccccc1` (stereo not given), the outcome was inactive.

Consider `O=[N+]([O-])c1cc(C(F)(F)F)ccc1Cl`, for which the outcome was inactive.

Consider `CCC(C)(O)CCC=C(C)C` (stereo not given), for which the result was inactive.

As for `CC(C)(N)CO`, the outcome was inactive.

Take `CC(C)c1ccc(C(C)C)cc1`: the result was inactive.

On to `CCCCCCCCCC=O`, for which the result was inactive.

As to `CCN(CC)c1ccc2c(-c3ccccc3C(=O)O)c3ccc(=[N+](CC)CC)cc-3oc2c1`, the result was inactive.

As to `O=C(O)c1cccc([N+](=O)[O-])c1`, the result was inactive.

On to `CCCCCOC(=O)CCC`, for which the outcome was inactive.

Take `CO[Si](C)(OC)c1ccccc1`: the result was inactive.

As for `CCCCCCCCCCCCN`, the outcome was inactive.

As to `COc1c(Cl)c(Cl)c(Cl)c(Cl)c1Cl`, the result was inactive.

`CC(c1cc2ccccc2s1)N(O)C(N)=O` (stereo not given): the outcome was inactive.

Turning to `O=c1[nH]nnc2ccccc12`, the result was inactive.

Turning to `C=CC(C)(O)CCC=C(C)CCC=C(C)C` (stereo not given), the concentration at half-maximal activity (AC50) is 137 µM (active).

`COc1cc(C(C)(C)C)c(O)c(C(C)(C)C)c1`: the result was inactive.

`Cc1ccc(C(=O)O)o1`: the outcome was inactive.

One may read the AC50 as the midpoint of the concentration-response curve, whichever way the signal moves.
